Compound activity as filed in PubChem BioAssay.
ALDH1A1 inh: blocks purified human ALDH1A1 activity; Purified ALDH1A1, NADH fluorescence, propionaldehyde substrate; Potency, µM (top dose mostly 75.3 µM), without a hit: at the top dose activity, negative = inhibition, hits mostly inhibitors; 220,000 compounds, 7.3% hits; P00352; AID 1030; active = well fitted inhibition curve with a large enough effect, not every such curve was filed as active; inconclusive = small, poorly fitted or top-dose-only effect, or another doubt; inactive = no such curve, though single readings can be large or run the other way;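 note: plate controls were no enzyme wells and a reference inhibitor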
Sfp inh: blocks B. subtilis Sfp PPTase activity. Potency, µM, for the others: largest response in the series, negative = inhibition, actives largely listed as inhibitors. AID 1490. 310,000 compounds, 3.5% hits. Biochemical Sfp PPTase activity, qHTS. Q9F4F7;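 note: the enzyme is Sfp with the accession as filed and its product quenches rhodamine fluorescence; 0% = enzyme reaction without inhibitor and -100% = no enzyme wells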
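Fluorescence-quenching assay with 15 nM Sfp, 5 uM rhodamine-CoA and 12.5 uM BHQ-2-labelled ybbR peptide in pH 7.6 Hepes/MgCl2 buffer. Enzyme was pre-incubated with compound for 15 min at room temperature. Rate was taken from the 30-min fluorescence change (525/598 nm).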
Gal4-VP16 FLuc: counter-screen for ROR gamma inhibitors: Gal4-VP16 reporter. 310,000 compounds, 3.5% hits. Potency, µM (doses to about 53.6 µM), for the others: at the top dose activity, negative = inhibition, actives largely listed as inhibitors. Drosophila S2 Gal4-VP16 UAS-luciferase, luminescence, 20 h. AID 2546;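 note: Gal4-VP16 expression switched on by copper sulfate through the metallothionein promoter; nearly all actives have a fitted effect of over 50% in size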
PLK1 PBD inh: PLK1 (human) polo-box domain binding inhibition. P53350. Plk1 PBD binding of FITC phosphopeptide, fluorescence polarization. Potency, µM, for inactives: max response, negative = inhibition, most hits filed as inhibitors. 360,000 compounds, 2.8% hits. AID 720504; note: series mostly up to about 57 µM; nearly all actives have a fitted effect of over 65% in size
RORgamma inh: ROR gamma (mouse) transcription inhibition. Drosophila S2 Gal4-RORgamma UAS-luciferase reporter, 20 h. Potency, µM (titrated, usually from 53.6 µM), for the others: at the highest dose activity change, negative = inhibition, usual class: inhibitors. AID 2551. 310,000 compounds, 5.4% hits. P51450; note: nearly all actives have a fitted effect of over 60% in size
Target sequence (P51450 whole entry, looked up, the tested form may be a part): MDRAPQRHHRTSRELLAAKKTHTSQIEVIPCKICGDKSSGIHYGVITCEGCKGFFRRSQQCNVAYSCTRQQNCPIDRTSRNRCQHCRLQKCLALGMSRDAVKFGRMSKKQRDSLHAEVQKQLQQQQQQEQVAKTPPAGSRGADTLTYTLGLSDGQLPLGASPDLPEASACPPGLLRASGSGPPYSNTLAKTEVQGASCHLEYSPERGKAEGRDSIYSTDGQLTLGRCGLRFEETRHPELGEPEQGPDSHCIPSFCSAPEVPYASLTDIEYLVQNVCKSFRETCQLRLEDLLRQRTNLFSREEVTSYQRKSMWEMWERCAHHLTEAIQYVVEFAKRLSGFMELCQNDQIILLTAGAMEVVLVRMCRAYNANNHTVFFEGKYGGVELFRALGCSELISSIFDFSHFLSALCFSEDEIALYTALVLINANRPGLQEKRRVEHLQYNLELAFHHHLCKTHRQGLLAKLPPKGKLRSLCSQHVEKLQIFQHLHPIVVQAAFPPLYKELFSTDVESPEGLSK
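Drosophila S2 cells stably expressing Gal4-DBD/mouse RORγ fusion under metallothionein promoter plus UAS-luciferase; compound 1 h, then 700 uM CuSO4 induction for 20 h at ambient temperature; inhibition read as reduced luminescence.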
Starred values were filed as active, the others as inactive; ? = inconclusive; . = not tested or not shown; ! = not confirmed by another sample; [ ] = remark or other dose. In the library only some 12% were active in any assay of this set; here they are far more common. Unless noted, calls come from the whole dose curve; as a rule, active = well fitted curve in the direction sought with a large enough effect; inconclusive = small, poorly fitted or top-dose-only effect, or another doubt; inactive = no such curve, though single readings can be large; an effect the other way counts as inactive or inconclusive. Unless noted, % is set by controls: 0 for no effect and ±100 for the full control effect; potency is the fitted concentration of half-maximal effect.

SMILES	ALDH1A1 inh	Sfp inh	Gal4-VP16 FLuc	PLK1 PBD inh	RORgamma inh
C/C=C/c1ccc(OC)cc1	?	17.8%	3.9%	.	-0.3%
C/C(=C\c1ccc(N(C)C)cc1)[N+](=O)[O-]	?	-7.1%	22.4µM*	?	7.08µM*
COc1ccc2c(c[n+](C)c3c4cc5c(cc4ccc23)OCO5)c1OC	?	50.1µM*	8.91µM*!	.	7.08µM*
CC1Oc2cc3c(-c4c(O)cc(O)c5c(O)c6c(cc45)OC(C)C(C)C6=O)c(O)cc(O)c3c(O)c2C(=O)C1C (stereo not drawn)	?	15.1%	?	26.7µM*	3.98µM*
C=CCN1C(=O)NC(=O)/C(=C/c2ccc(OC)c(CSc3ccccn3)c2)C1=O	12.6µM*	56.2µM*	?	4.74µM*	-4.1%
CC(C)(C)N1C(=O)NC(=O)/C(=C\c2ccc3c(c2)CCN3CCCCl)C1=O	.	?	-9.0%	?	15.2%
NS(=O)(=O)C[C-]1C=C[CH]([Sb-]([Cl])([Cl])([Cl])([Cl])[Cl])C=C1.c1ccncc1 (stereo not drawn)	3.55µM*	.	.	.	.
O=c1[nH]c(=O)n(Cc2ccco2)c(O)c1C=NCCCn1ccnc1	3.1%	16.3%	3.3%	-0.8%	-6.4%
COc1ccc2c(c1)c(CCN1CCOCC1)c(C)n2C(=O)c1cccc(Cl)c1Cl	-9.8%	?	-11.1%	.	-4.4%
c1cc(CN2CCCC3(CCNCC3)C2)ccn1	?	0.9%	3.0%	.	8.2%
CCC#N	?	.	-0.5%	.	20.0%
COc1ccc(CCNc2oc(-c3ccc(OC)c(OC)c3)nc2P(=O)(OC)OC)cc1OC	10.2%	-8.8%	?	-4.7%	19.4%
Cc1ccc(N2C(=O)NC(=O)/C(=C/c3ccc(OC(=O)c4cccs4)cc3)C2=O)cc1	?	44.7µM*	-7.7%	9.47µM*	2.6%
CC/C=C\C[C@@H](/C=C/C=C\C/C=C\C/C=C\CCCC(=O)O)OO	-2.4%	-4.6%	-2.0%	.	?
O=C(N/N=C/c1c(O)n(-c2ccccc2)c(=O)[nH]c1=O)c1ccncc1	?	-11.0%	-4.6%	-2.9%	-6.6%
Cn1c(=O)c2c(nc(N/N=C/c3c(O)n(C4CCCCC4)c(=S)[nH]c3=O)n2C)n(C)c1=O	.	70.8µM*	-2.1%	?	?
C/C(=N\N1CCCCC1c1cccnc1)c1c(O)n(C2CCCCC2)c(=S)[nH]c1=O (stereo not drawn)	?	-25.1%	3.98µM*	31.6%	3.16µM*
O=[N+]([O-])c1ccc(OP(=O)(O)Oc2ccc([N+](=O)[O-])cc2)cc1	.	.	.	5.6%	.
Clc1ccccc1C(c1ccccc1)(c1ccccc1)n1cccn1	.	-7.1%	3.2%	.	1.9%
COc1ccc2cc1Oc1ccc(cc1)CC1c3cc(c(OC)cc3CCN1C)Oc1c(OC)c(OC)cc3c1C(C2)N(C)CC3 (stereo not drawn)	6.0%	-22.4%	?	.	?
Cc1cc(C)c(C(=O)CN2CCOCC2)c(C)c1	10µM*	3.0%	?	-12.1%	-44.1%
Cc1c(N=Nc2c(O)[nH]c(=O)[nH]c2=O)c(=O)n(-c2ccccc2)n1C	-90.2%	44.7µM*	4.8%	0.9%	-12.9%
O=C(Oc1ccccc1)N1CCC2(CC1)CCN(C(c1ccccc1)c1ccccc1)CC2	-2.1%	22.6%	-4.9%	.	-31.0%
O=C(Cc1ccccc1)N1CCN(CC2CC=CCC2)CC1 (stereo not drawn)	12.6µM*	15.6%	-6.4%	-8.6%	?
CC[C@]1(O)CC(O[C@@H]2CC(N(C)C)C(O)C(C)O2)c2c(cc3c(c2O)C(=O)c2c(O)ccc(O)c2C3=O)C1C(=O)OC (stereo partly drawn)	-6.2%	-28.0%	2.24µM*	.	1.12µM*
SMILES	ALDH1A1 inh	Sfp inh	Gal4-VP16 FLuc	PLK1 PBD inh	RORgamma inh
N#Cc1ccc(CN2CC[C@@]3(CCCN(C(=O)Oc4ccccc4)C3)C2)cc1	-5.4%	25.0%	0.5%	.	3.4%
CCCCCCCSc1cc(OC)c(CCN(C)C)cc1OC	2.2%	14.1µM*	?	-6.2%	?
Cc1ccc(S(=O)(=O)Oc2ccccc2C=C2C(=O)N(C)C(=O)N(C)C2=O)cc1	.	79.4µM*	.	6.7µM*	.
O=c1[nH]c(=O)n(-c2ccc(Cl)cc2)c(O)c1C=Nc1ccc(S(=O)(=O)Nc2nccs2)cc1	?	-21.3%	-15.3%	-13.5%	2.5%
CC(C)C[C@H]1C(=O)N2CCC[C@H]2[C@]2(O)O[C@](NC(=O)[C@@H]3C=C4c5cccc6[nH]c(Br)c(c56)C[C@H]4N(C)C3)(C(C)C)C(=O)N12	-1.2%	-3.6%	-25.9%	.	?
COc1cc(/C=N/NC(=O)CN2CCCCC2)ccc1OCc1ccccc1	22.4µM*	-10.4%	-6.0%	1.6%	-2.4%
c1c[nH]cn1	?	.	6.7%	.	7.7%
Cc1ccc2c(c1)C1CN(C)CCC1N2C(=O)c1cccnc1Cl (stereo not drawn)	.	12.3%	-4.7%	-3.5%	-0.4%
N#CC(Br)Br	?	.	1.2%	-5.2%	2.51µM*
O=C(Nc1nnc(-c2ccco2)o1)c1cccc2ccccc12	4.2%	21.6%	-98.4%	-10.1%	0.0316µM*
C[C@@H](NC(=O)[C@@H](N)Cc1ccc(O)cc1)C(=O)NCC(=O)N(C)[C@@H](Cc1ccccc1)C(=O)NCCO	.	1.9%	-1.7%	.	0.7%
COc1ccc(CCN(C)Cc2ccc(F)cc2F)cc1OC	?	-24.2%	-5.7%	-5.3%	34.1%
COc1cc(/C=C2\C(=O)NC(=O)N(c3ccccc3)C2=O)cc(OC)c1O	?	22.4µM*	-0.2%	?	-32.1%
OCC1CCCN2CCCCC12 (stereo not drawn)	3.0%	15.0%	1.9%	.	1.9%
O=C1C=C2C=CC3C[C@@]2(O1)C1CCCCN31 (stereo partly drawn)	-9.7%	14.7%	-20.7%	.	?
O[N+]1=CC=CCC1=S.On1ccccc1=S.[Zn]	2.82µM*	-99.6%	0.501µM*	.	0.316µM*
O=Cc1ccc2c(c1)OCO2	?	.	6.1%	.	0.4%
CCc1ccc(N2C(=O)NC(=O)/C(=C/c3ccsc3)C2=O)cc1	-5.2%	50.1µM*	-7.8%	.	0.6%
O=C(O)CN1C(=O)CN=C(c2ccccn2)c2cc(Cl)ccc21	6.5%[13.5 µM]	50.1µM*	2.0%	1.6%	-3.3%
C=CCN	19.0%	8.4%	4.2%	.	-15.5%
CCOC(=O)Cn1cc(C=C2C(=O)N(C)C(=O)N(C)C2=O)c2ccccc21	.	-12.1%	-4.6%	?	-1.1%
O=[N+]([O-])C(Br)Br	1.41µM*	.	11.2µM*	.	12.6µM*
BrCCBr	4.7%	.	6.7%	.	-0.3%
CN1CCN(c2ccc(N)cc2Cl)CC1	-92.0%	?	-5.2%	15µM*	-29.0%
O=C(N/N=C/c1c(O)n(-c2ccccc2)c(=S)[nH]c1=O)c1ccccc1	.	19.4%	3.8%	1.0%	7.94µM*
